# In PubChem BioAssay:
# Several values for one entry are separate records, joined by “and”; a condition that tells them apart may be missing. Identical values can stand only once. The source holds several records for some structures; these can differ, active in one and inactive in another. Activity calls are given as the source filed them.
# How the values were obtained:
# [1] = test system: PRMT1 (protein arginine N-methyltransferase 1); assay: small molecules binding arginine methyltransferase PRMT1 – biochemical, small-molecule microarray, 635 nm fluorescence, primary screen (AID 1088); conditions: higher = more signal;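 further: binding of Prmt1 protein to compounds spotted on small-molecule microarray slides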
# [2] = growth effects on S. cerevisiae YJM789 – YJM789 clinical isolate, OD600, 24 h, basal, primary screen (AID 1089); conditions: higher = more signal, called active from +8 up or from −8 down;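 further: growth of clinical yeast isolate S. cerevisiae YJM 789 seeded 1000 cells per well; test concentration not given here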
# [3] = S. pombe growth modifiers, basal conditions – strain 972, OD600, 24 h, no modulator, primary screen (AID 1090);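 further: basal condition with compound alone and no growth modifier present; test concentration not given here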; conditions: S. pombe 972 growth, higher = more signal, called active from +8 up or from −8 down
# [4] = budding yeast growth modifiers under rapamycin – strain BY4716, OD600, 96 h, primary screen (AID 1091); further: test concentration not given here; conditions: S. cerevisiae BY4716 + rapamycin, higher = more signal, called active from +8 up or from −8 down
# [5] = biological target: Torsin-1A-interacting protein 2 (Homo sapiens) (UniProt Q8NFQ8); assay: small molecules binding lysate-expressed LULL1 – cell lysate, human LULL1 lysate, 635/667 nm fluorescence, primary screen (AID 1092); conditions: small-molecule microarray, hLULL1 lysate binding, 635 nm fluorescence; higher = more signal;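 further: probe is lysate of COS7 cells overexpressing human LULL1; score merges per-feature 667 nm fluorescence with signal-to-noise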
# Chain of Torsin-1A-interacting protein 2 (Homo sapiens) (Q8NFQ8 whole entry, looked up): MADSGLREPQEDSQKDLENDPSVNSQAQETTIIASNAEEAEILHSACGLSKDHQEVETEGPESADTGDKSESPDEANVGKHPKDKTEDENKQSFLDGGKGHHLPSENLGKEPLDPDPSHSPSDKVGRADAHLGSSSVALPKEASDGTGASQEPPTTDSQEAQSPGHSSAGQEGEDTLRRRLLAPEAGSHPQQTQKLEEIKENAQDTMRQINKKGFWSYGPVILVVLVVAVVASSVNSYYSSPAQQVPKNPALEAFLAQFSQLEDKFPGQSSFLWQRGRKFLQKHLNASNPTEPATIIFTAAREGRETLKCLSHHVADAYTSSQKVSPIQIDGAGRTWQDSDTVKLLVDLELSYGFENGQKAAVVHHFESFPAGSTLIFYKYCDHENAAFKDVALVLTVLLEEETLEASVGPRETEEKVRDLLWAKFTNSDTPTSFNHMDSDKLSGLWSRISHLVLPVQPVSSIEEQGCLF
# [6] = optical density change of DRC41 E. coli – strain DRC41, OD650, 24 h, E. coli filamentation project, primary screen (AID 1093);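 further: MC1000 strain lacking acrAB efflux and sulA so SOS filamentation is blocked; test concentration not given here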; conditions: E. coli DRC41 growth, higher = more signal, called active from +8 up or from −8 down
# [7] = probe aLefty2 binding to arrayed compounds – biochemical, biotinylated probe, 635/667 nm fluorescence, primary screen (AID 1094); conditions: small-molecule microarray, higher = more signal;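 further: score merges spot fluorescence near 667 nm with spot signal-to-noise ratio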
# [8] = test system: Noggin (protein binding on small-molecule microarray); assay: small molecules binding Noggin protein – biochemical, 635/667 nm fluorescence, primary screen (AID 1095); conditions: 635 nm fluorescence, higher = more signal;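 further: score merges 667 nm feature fluorescence with signal to noise over triplicate slides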
# [9] = biological target: Neurogenic locus notch homolog protein 3 (Homo sapiens) (UniProt Q9UM47); assay: small molecules binding NOTCH3 protein – biochemical, 635/667 nm fluorescence, primary screen (AID 1096); conditions: small-molecule microarray, 635 nm fluorescence, higher = more signal
# Chain of Neurogenic locus notch homolog protein 3 (Homo sapiens) (Q9UM47 whole entry, looked up): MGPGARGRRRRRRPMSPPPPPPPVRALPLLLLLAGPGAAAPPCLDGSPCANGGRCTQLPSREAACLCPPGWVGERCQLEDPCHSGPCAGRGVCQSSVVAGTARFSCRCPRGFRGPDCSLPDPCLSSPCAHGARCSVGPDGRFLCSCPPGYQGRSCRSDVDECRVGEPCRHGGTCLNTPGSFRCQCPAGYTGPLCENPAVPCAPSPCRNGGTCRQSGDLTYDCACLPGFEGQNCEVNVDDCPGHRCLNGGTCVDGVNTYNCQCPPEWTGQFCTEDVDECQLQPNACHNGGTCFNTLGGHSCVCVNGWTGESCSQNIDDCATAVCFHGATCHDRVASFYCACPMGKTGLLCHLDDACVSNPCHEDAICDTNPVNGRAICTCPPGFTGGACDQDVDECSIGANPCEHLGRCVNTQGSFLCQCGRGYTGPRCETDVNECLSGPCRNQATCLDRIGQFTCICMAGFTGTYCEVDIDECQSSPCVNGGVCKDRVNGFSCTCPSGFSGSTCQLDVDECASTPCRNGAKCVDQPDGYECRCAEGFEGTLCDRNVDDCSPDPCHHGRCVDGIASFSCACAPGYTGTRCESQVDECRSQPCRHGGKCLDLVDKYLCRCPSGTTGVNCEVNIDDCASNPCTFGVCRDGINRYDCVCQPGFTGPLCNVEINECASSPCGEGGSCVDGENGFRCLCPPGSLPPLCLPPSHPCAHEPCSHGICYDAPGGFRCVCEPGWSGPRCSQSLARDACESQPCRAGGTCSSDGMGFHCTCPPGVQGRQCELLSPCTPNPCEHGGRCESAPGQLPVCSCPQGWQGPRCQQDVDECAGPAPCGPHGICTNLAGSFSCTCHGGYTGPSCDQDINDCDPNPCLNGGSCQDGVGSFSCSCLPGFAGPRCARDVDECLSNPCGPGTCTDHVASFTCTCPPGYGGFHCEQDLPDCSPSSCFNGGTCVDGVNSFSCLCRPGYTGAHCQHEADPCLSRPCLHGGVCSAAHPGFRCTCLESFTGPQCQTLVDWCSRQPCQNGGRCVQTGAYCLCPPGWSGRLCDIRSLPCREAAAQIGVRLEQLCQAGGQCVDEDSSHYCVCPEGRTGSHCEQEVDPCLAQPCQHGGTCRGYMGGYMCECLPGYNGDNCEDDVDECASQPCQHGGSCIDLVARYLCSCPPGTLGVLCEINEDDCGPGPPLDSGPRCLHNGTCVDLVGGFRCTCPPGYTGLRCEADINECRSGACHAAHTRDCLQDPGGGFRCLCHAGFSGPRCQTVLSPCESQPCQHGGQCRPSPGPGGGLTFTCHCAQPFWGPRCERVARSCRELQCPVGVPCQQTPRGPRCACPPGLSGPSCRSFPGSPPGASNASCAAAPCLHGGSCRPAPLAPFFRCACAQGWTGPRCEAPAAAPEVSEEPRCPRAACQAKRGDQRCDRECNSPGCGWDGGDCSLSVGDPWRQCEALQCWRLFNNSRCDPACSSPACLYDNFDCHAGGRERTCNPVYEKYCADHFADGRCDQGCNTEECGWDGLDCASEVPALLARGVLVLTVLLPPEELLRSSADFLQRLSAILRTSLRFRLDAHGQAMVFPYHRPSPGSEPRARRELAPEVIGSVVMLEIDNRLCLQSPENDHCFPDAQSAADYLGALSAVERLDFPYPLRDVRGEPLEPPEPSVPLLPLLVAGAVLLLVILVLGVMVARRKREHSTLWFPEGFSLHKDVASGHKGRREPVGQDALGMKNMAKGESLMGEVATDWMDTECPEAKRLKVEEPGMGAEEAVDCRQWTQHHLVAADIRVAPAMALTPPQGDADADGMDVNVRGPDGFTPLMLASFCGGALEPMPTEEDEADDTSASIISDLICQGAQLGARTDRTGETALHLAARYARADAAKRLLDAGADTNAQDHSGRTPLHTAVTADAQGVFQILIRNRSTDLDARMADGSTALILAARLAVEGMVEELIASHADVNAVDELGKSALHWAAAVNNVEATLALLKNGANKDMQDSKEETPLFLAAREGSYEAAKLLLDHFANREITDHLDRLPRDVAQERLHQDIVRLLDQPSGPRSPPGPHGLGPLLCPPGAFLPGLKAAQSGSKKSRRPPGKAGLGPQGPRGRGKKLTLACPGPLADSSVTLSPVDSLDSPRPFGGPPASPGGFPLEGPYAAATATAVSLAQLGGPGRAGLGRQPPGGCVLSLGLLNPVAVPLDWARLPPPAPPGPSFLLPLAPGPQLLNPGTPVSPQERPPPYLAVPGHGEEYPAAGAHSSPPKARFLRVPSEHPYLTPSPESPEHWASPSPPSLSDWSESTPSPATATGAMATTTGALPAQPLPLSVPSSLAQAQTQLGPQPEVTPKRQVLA
# [10] = probe aEGFR binding to arrayed compounds – biochemical, biotinylated probe, 635/667 nm fluorescence, primary screen (AID 1097); conditions: small-molecule microarray, higher = more signal;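 further: probe is a biotinylated anti-EGFR antibody binding compounds printed on slides; score combines fluorescence near 667 nm and signal to noise of each spot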
# [11] = test system: Plasmodium falciparum Sir2 (PF13_0152, Sir2A); assay: Plasmodium falciparum Sir2A binding compounds – biochemical, small-molecule microarray, 635 nm fluorescence, primary screen (AID 1098); conditions: fluorescence 635 nm, higher = more signal;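 further: score merges spot fluorescence intensity with its signal-to-noise ratio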
# [12] = probe aDKK1 binding to arrayed compounds – biochemical, biotinylated probe, 635/667 nm fluorescence, primary screen (AID 1099); conditions: small-molecule microarray, higher = more signal;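 further: score merges 667nm spot fluorescence with signal to noise across triplicate slides; reference of the scale not given here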
# [13] = probe aCHRDL2 binding to arrayed compounds – biochemical, biotinylated probe, 635/667 nm fluorescence, primary screen (AID 1100); conditions: small-molecule microarray, higher = more signal
# [14] = change in splice reporter luminescence, either direction, cell-based, HEK293, spliceosome inhibition project, primary screen (AID 1101); conditions: HEK293 splicing luciferase reporter, 24 h, higher = more signal, called active from +8 up or from −8 down;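 further: HEK293 cells carrying a splicing-competent luciferase reporter gene; test concentration not given here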
# [15] = biological target: Fibroblast growth factor 10 (Homo sapiens) (UniProt O15520); assay: compounds binding fibroblast growth factor 10 – biochemical, small-molecule microarray, 635 nm fluorescence, primary screen (AID 1102); conditions: FGF10 binding, fluorescence 635 nm, higher = more signal
# Chain of Fibroblast growth factor 10 (Homo sapiens) (O15520 whole entry, looked up): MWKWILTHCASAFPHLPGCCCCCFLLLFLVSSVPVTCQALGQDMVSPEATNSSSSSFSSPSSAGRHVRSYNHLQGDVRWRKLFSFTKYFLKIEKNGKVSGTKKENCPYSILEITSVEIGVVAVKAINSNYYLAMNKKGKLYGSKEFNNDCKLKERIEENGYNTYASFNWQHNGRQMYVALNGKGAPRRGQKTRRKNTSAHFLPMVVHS
# [16] = test system: glycogen synthase kinase-3 (GSK3A per assay name; protocol says GSK3B); assay: compounds binding glycogen synthase kinase-3 – biochemical, small-molecule microarray, 635 nm fluorescence, GSK3A, primary screen (AID 1103); conditions: fluorescence 635 nm, higher = more signal; further: the record names both GSK3A and GSK3B
# [17] = biological target: Epidermal growth factor receptor (Homo sapiens) (UniProt P00533); assay: compounds binding epidermal growth factor receptor – biochemical, small-molecule microarray, 635 nm fluorescence, primary screen (AID 1104); conditions: EGFR binding, higher = more signal;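 further: score merges 667 nm emission intensity with spot signal to noise over triplicate slides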
# Chain of Epidermal growth factor receptor (Homo sapiens) (P00533 whole entry, looked up): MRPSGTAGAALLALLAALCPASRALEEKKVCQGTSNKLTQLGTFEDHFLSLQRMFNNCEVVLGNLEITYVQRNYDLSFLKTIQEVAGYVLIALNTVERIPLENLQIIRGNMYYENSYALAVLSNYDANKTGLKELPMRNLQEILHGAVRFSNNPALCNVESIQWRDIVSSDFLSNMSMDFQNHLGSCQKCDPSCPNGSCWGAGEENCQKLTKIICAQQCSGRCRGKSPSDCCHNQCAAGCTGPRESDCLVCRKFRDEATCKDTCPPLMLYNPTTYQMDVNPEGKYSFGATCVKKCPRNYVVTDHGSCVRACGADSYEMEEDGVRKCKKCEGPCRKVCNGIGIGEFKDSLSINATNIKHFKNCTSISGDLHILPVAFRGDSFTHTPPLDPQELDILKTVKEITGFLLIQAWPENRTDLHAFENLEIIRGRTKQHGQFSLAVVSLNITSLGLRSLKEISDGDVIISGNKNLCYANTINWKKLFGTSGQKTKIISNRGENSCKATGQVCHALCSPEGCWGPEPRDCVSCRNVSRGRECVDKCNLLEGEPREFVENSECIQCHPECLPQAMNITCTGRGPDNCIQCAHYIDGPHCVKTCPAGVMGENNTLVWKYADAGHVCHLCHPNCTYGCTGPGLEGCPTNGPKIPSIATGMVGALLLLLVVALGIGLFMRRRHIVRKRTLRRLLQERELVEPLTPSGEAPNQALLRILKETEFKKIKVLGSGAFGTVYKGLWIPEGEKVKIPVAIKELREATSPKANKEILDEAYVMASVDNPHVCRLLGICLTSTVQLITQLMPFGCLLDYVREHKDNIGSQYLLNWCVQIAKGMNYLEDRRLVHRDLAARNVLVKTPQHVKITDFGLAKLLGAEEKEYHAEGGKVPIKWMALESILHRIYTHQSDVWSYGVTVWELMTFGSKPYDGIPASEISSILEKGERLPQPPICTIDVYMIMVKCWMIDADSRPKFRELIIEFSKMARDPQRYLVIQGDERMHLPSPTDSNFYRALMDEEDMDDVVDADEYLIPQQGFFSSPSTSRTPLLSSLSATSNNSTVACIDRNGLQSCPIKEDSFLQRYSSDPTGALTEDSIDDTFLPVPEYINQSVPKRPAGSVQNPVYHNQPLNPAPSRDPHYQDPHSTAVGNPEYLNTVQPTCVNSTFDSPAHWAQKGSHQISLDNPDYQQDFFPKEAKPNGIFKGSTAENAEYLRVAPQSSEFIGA
# [18] = biological target: Follistatin-related protein 3 (Homo sapiens) (UniProt O95633); assay: compounds binding follistatin-related protein 3 – biochemical, small-molecule microarray, 635 nm fluorescence, primary screen (AID 1105); conditions: FSTL3 binding, higher = more signal;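 further: score merges emission near 667 nm and signal to noise per printed spot across three slides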
# Chain of Follistatin-related protein 3 (Homo sapiens) (O95633 whole entry, looked up): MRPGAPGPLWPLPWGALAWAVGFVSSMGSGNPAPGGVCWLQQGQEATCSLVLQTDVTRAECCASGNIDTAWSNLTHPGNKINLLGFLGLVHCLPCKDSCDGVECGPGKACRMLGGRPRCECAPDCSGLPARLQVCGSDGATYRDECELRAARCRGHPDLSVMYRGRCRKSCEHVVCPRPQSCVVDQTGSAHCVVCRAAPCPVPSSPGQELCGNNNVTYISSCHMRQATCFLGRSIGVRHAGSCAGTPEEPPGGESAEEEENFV
# [19] = biological target: Dickkopf-related protein 1 (Homo sapiens) (UniProt O94907); assay: small molecules binding DKK1 protein – biochemical, small-molecule microarray, 635 nm fluorescence scan, primary screen (AID 1106); conditions: higher = more signal;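 further: score merges emission near 667 nm with signal to noise over three replicate slides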
# Chain of Dickkopf-related protein 1 (Homo sapiens) (O94907 whole entry, looked up): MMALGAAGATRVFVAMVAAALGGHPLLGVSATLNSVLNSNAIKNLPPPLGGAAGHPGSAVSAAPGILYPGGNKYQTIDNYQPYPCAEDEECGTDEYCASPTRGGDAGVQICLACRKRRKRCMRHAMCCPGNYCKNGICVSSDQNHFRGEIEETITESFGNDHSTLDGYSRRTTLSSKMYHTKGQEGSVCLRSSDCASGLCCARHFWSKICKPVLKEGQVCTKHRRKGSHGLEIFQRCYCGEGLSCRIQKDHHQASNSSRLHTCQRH
# [20] = test system: Inhibin beta A chain (activin A); assay: small molecules binding activin A – biochemical, small-molecule microarray, 635 nm fluorescence scan, primary screen (AID 1107); conditions: INHBA, higher = more signal;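 further: mouse activin A protein probed at 4.33 µg/mL on printed slides; score merges bound-protein fluorescence near 667 nm with spot signal-to-noise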
SMILES,composite z-score [1],z-score [2],z-score [3],z-score [4],composite z-score [5],z-score [6],composite z-score [7],composite z-score [8],composite z-score [9],composite z-score [10],composite z-score [11],composite z-score [12],composite z-score [13],z-score [14],composite z-score [15],composite z-score [16],composite z-score [17],composite z-score [18],composite z-score [19],composite z-score [20]
CCCC[C@@H]1CN2[C@@H](CC[C@@H](C)[C@@H]2c2ccc(Br)cc2)C(=O)O1,1.38 and 0.811,0.301 (inactive) and 0.0912 (inactive),-17.2 (active) and -6.6 (inactive),-0.278 (inactive) and 0.42 (inactive),1.93 and 1.44,0.133 (inactive) and 0.153 (inactive),-0.0446 and -0.239,0.0666 and -0.156,0.287 and 0.683,-0.141 and 0.0021,0.469 and 0.883,-0.13 and -0.277,-0.455 and -0.254,0.33 (inactive) and 0.758 (inactive),0.979 and 0.906,0.521 and 0.0677,0.183 and -0.121,0.516 and 0.351,0.272 and 0.136,0.488 and -0.0019
C[N+](C)(C)CCCCCCNC(=O)[C@H]1C[C@H]2C(=O)N[C@@H](CCCC[N+](C)(C)C)C(=O)N2[C@H]1c1ccc(O)cc1,0.258 and -0.147,0.166 (inactive) and 0.547 (inactive),0.268 (inactive) and -0.656 (inactive),0.122 (inactive) and 0.411 (inactive),0.106 and 0.967,0.595 (inactive) and -0.0409 (inactive),-0.0322 and -0.0179,0.938 and 0.161,-0.275 and -0.316,-0.151 and -0.236,0.819 and 1.44,-0.359 and -0.0843,-0.304 and 0.224,-0.616 (inactive) and -0.146 (inactive),0.508 and -0.456,-0.253 and -0.528,0.28 and -0.409,0.41 and -0.414,0.867 and 0.455,0.469 and 1.16
C=C[C@@H](OC)[C@H](O)c1ccc(OCCO)cc1,0.194 and -0.0886,-0.0303 (inactive) and -2.64 (inactive),0.331 (inactive) and -1.68 (inactive),-0.603 (inactive) and -0.883 (inactive),1.5 and -0.567,-0.443 (inactive) and 2.25 (inactive),-0.0466 and -0.0666,-0.902 and -0.131,-0.19 and -0.876,-0.383 and -0.265,1.43 and -0.202,0.644 and -0.649,0.75 and 0.283,-0.462 (inactive) and -2.83 (inactive),-0.72 and -1.24,-0.586 and -1.15,-1.55 and -0.957,-0.782 and -0.109,-1.06 and -0.955,-0.294 and -1.79
CC(C)CCN1CCc2nc(-c3ccccc3)c3c(c2C1)CO[C@@H](C)C3,0.837,-0.334 (inactive),-0.519 (inactive),0.622 (inactive),1.8,0.825 (inactive),-0.0641,0.444,0.922,-0.0578,-0.0208,0.233,-0.148,0.109 (inactive),0.476,0.77,0.516,0.579,0.689,0.55
C=C[C@@H](OC)[C@H](O)c1ccc(O)c(F)c1,-0.846 and -1.51,0.144 (inactive) and -3.13 (inactive),-1.44 (inactive) and -3.23 (inactive),0.126 (inactive) and -0.692 (inactive),-0.329 and -0.941,0.401 (inactive) and 1.45 (inactive),-0.257 and -0.124,-2.13 and -1.13,-1.37 and -0.192,-0.435 and -0.299,0.767 and -0.815,-0.324 and -0.472,0.576 and 0.268,-0.668 (inactive) and -2.09 (inactive),-1.19 and -1.46,-1.5 and -1.29,-1.59 and -0.277,-2.7 and -1.75,-1.37 and -0.856,-2.04 and -0.759
CC(C)OC(=O)C=C1C[C@@H](c2ccccc2)O[C@@H](c2ccccc2)O1,1.5 and 1.54,-0.023 (inactive) and 0.548 (inactive),-4.66 (inactive) and -7.08 (inactive),-0.793 (inactive) and 0.632 (inactive),3.33 and 3.12,0.551 (inactive) and 0.884 (inactive),0.0528 and 0.269,1.09 and 0.798,1.09 and 1.13,0.302 and 0.366,0.733 and 1.54,0.164 and 0.272,0.0614 and 0.847,0.0661 (inactive) and 2.56 (inactive),1.45 and 1.42,1.34 and 1.31,0.65 and 0.664,1.44 and 1.41,0.527 and 0.481,-0.0632 and 1.05
CCOC(=O)CCN1C(=O)[C@H]2[C@H]3[C@H](O)[C@H](O)CC(=NNC(=O)OCC)[C@@H]3CC[C@H]2C1=O,0.763,-0.373 (inactive),-0.769 (inactive),-0.491 (inactive),0.45,0.441 (inactive),0.0634,0.531,0.316,0.095,0.238,-0.0567,-0.0213,0.519 (inactive),0.283,0.0666,0.209,0.0654,-0.0149,-0.772
C=C[C@@H](OC)[C@H](O)c1ccc(OC)c(O)c1,0.852 and -0.645,-0.722 (inactive) and -0.94 (inactive),-0.322 (inactive) and -0.469 (inactive),-0.116 (inactive) and -0.423 (inactive),-0.1 and -0.81,0.77 (inactive) and 1.76 (inactive),-0.17 and -0.109,0.941 and 0.0939,-0.233 and -1.14,-0.277 and -0.33,-1.12 and 0.402,-0.42 and -0.521,-0.6 and -0.0832,-0.984 (inactive) and -1.14 (inactive),0.146 and -0.514,-0.374 and -0.669,0.526 and -1.08,0.878 and -0.9,0.131 and -0.539,1.27 and -0.492
